SMILES strings stand for the structures. About 18,000 (4.4%) of roughly 410,000 compounds were called active. Roughly 7% stayed inconclusive and do not appear here. The entries come from a sample that favours actives as a whole. A number with no mark means an inactive call. Cut-off read from the data, not from the text of the source: active = activity change below about -60%; inconclusive = no clear call, values can overlap the other calls; inactive = above about -39%.
% is set by controls: 0 for no effect and ±100 for the full control effect.

This assay in a line: qHTS Assay for inhibitors of the human cytomegalovirus (HCMV). The note with it: HFF cells, HCMV-luciferase reporter, 72 h; at 57.5 µM; hits give low values. The procedure, abridged:
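Compounds were evaluated in HFFs infected with an HCMV luciferase reporter virus (MOI 1 PFU/cell). Luciferase in lysates collected 72 h post infection served as the replication measure.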
Background: Quantitative high-throughput screening tests each substance at several concentrations.
As to `COc1ccc(NC(=O)C(c2ccccc2)N2Cc3ccccc3C2=O)cc1` (stereo not given), the activity change, negative = inhibition was -2.09%.

Regarding `Cc1ccc(S(=O)(=O)Nc2ccccc2CNc2c(C)n(C)n(-c3ccccc3)c2=O)cc1`, the activity change, negative = inhibition is -7.12%.

Turning to `Cc1c(NC(=O)Nc2ccc(F)c(Cl)c2)c(=O)n(-c2ccccc2)n1C`, the activity change, negative = inhibition is 1.88%.

Turning to `CCOc1ccc(-c2cc(C)n3nc(C(=O)Nc4ccc(C)c(C)c4)cc3n2)cc1`, the activity change, negative = inhibition was -5.97%.

As for `COc1ccc(C(=O)NC(=S)NNC(=O)CCc2ccccc2)cc1`, the activity change, negative = inhibition is -85.4% (active).

As to `OCc1cnc(SCc2ccc(F)cc2)n1Cc1ccc(F)cc1`, the activity change, negative = inhibition is -26.3%.

As to `Cc1nn(-c2ccc(N3CCCCC3)nn2)c(C)c1CCC(=O)NCc1ccc(F)cc1`, the activity change, negative = inhibition is -11.9%.

For `Cc1ccc(-n2ncc3c(=O)n(Cc4cccc(C(F)(F)F)c4)cnc32)cc1C`, the activity change, negative = inhibition was 1.72%.

With `CNC(=S)N/N=C/c1ccc(N2CCOCC2)s1`, the activity change, negative = inhibition was 26.5%.

Turning to `CCCCn1c(N)c(N(CCC(C)C)C(=O)COC(=O)c2cccnc2OCC)c(=O)[nH]c1=O`, the activity change, negative = inhibition was -5.28%.

Regarding `O=c1cc(CSc2ccccn2)nc(N2CCN(c3ccccc3)CC2)[nH]1`, the activity change, negative = inhibition is 15.5%.

Take `C/C(=N\NC(=O)c1cccnc1)c1ccc(-n2ccnc2)cc1`: the activity change, negative = inhibition is -16.6%.

For `Cc1cccc(-c2nc(SCc3ccc(Br)cc3)n3[nH]c(=O)cc3n2)c1`, the activity change, negative = inhibition is -0.292%.

For `CCOc1ccccc1C(=O)NC1(C(F)(F)F)C(=O)Nc2c1c(=O)[nH]c(=O)n2-c1ccc(F)cc1` (stereo not given), the activity change, negative = inhibition was -8.54%.

As for `CCOc1ccc(NS(=O)(=O)c2ccc(Cl)c(C(=O)N(C)Cc3cccnc3)c2)cc1`, the activity change, negative = inhibition is -5.24%.

Turning to `C/C(=N\OCC(=O)Nc1ccc(Br)cc1)c1cccs1`, the activity change, negative = inhibition was -6.56%.

Take `CSCC[C@H](NC(=O)NCCc1ccc(F)cc1)C(=O)O`: the activity change, negative = inhibition was -21.4%.

In the case of `COc1ccc(OC)c(NC(=O)CSC2=Nc3ccccc3C3=NC(CC(=O)NCc4ccc(F)cc4)C(=O)N23)c1` (stereo not given), the activity change, negative = inhibition was -67.3% (active).

Consider `Cc1cccc(OCCCC(=O)Nc2ccc(S(=O)(=O)N3CCCC3)cc2)c1`, for which the activity change, negative = inhibition was 10.4%.

For the molecule `COc1cccc(/C=C/c2ccc3ccccc3n2)c1OC(C)=O`, the activity change, negative = inhibition is -95.1% (active).

For the molecule `CCCCc1nn2c(=O)cc(COC(=O)c3ccccc3NC(=O)C(C)(C)C)nc2s1`, the activity change, negative = inhibition is -7.43%.

As to `O=c1c2ccccc2ncn1CCCCOc1ccccc1F`, the activity change, negative = inhibition is -105% (active).

Consider `O=[N+]([O-])c1ccc(C=Nc2ccc(Cl)cc2Cl)s1`, for which the activity change, negative = inhibition is -103% (active).

Regarding `CC(C(=O)N1CCN(c2ccccc2F)CC1)c1ccc([N+](=O)[O-])cc1` (stereo not given), the activity change, negative = inhibition was -11.5%.

With `N#Cc1ccc(CSc2nnc(-c3ccccn3)n2-c2ccc(Cl)cc2)cc1`, the activity change, negative = inhibition is -9.16%.

In the case of `O=C(NCc1ccccc1CN1CCCC1)c1cccc(S(=O)(=O)Nc2ccc(F)cc2)c1`, the activity change, negative = inhibition is 56.8%.

Turning to `O=C(/C=C/c1c(F)cccc1Cl)Nc1nn[nH]n1`, the activity change, negative = inhibition was -8.32%.

For the molecule `Cc1ccc(C(=O)Nc2ccc(OCc3cc(=O)n4c(C)csc4n3)cc2)cc1`, the activity change, negative = inhibition is 13.5%.

On to `Cc1cc(C)c2sc(NC(=O)c3ccc(S(=O)(=O)N4CCCC4)cc3)nc2c1`, for which the activity change, negative = inhibition is 1.97%.

Take `CCc1c(C)sc(NC(=O)C2c3ccccc3Oc3ccccc32)c1C(=O)OC(C)C`: the activity change, negative = inhibition is 23.5%.

In the case of `Cc1ccc2ncc(C(=O)Nc3ccc(OC(F)(F)F)cc3)c(=O)n2c1`, the activity change, negative = inhibition was 19.1%.

Consider `CCOc1ccccc1Nc1nnc(SCc2ccc(C(=O)OC)o2)s1`, for which the activity change, negative = inhibition is -61.9% (active).

For the molecule `CCN(CC)S(=O)(=O)c1ccc2c(c1)c(=O)c(C(=O)N1CCN(c3cccc(Cl)c3)CC1)cn2C`, the activity change, negative = inhibition is 11.7%.

`O=c1c2ccccc2[nH]c(=S)n1-c1cccc(Cl)c1`: the activity change, negative = inhibition is -21.9%.

With `CNc1ccc(-c2nc(-c3ccccc3C)no2)cc1[N+](=O)[O-]`, the activity change, negative = inhibition was 63.3%.

On to `O=C(NCc1cccnc1)c1ccc(CS(=O)(=O)c2ccc(Br)cc2)o1`, for which the activity change, negative = inhibition is -24.5%.

With `CCC(C)(C)NC(=O)CN(C(=O)C(=O)Nc1ccc2c(c1)OCCO2)C(C)(C)CC`, the activity change, negative = inhibition was 21.3%.

As for `O=C(NCCCN1CCCC1=O)c1cccc(S(=O)(=O)NCc2ccccc2)c1`, the activity change, negative = inhibition is 0.765%.

Regarding `Cc1cccc(C)c1NC(=S)N1CCCCCC1`, the activity change, negative = inhibition is -64.3% (active).

As to `CCOC(=O)Cc1csc(NC(=O)CN(C)S(=O)(=O)c2ccc3c(c2)CCC(=O)N3)n1`, the activity change, negative = inhibition was 14.5%.

For `CC(=O)c1ccc(NC(=O)CSc2c(C(C)C)cnc3c2c(=O)n(C)c(=O)n3C)cc1`, the activity change, negative = inhibition is -7.7%.

For the molecule `CCCCCn1c(CCCNC(=O)c2ccccc2OC)nc2ccccc21`, the activity change, negative = inhibition is -34.7%.

As for `CCCCC[C@H](C)N1C[C@@H](COCc2ccccc2)Oc2cc(N3CC[C@@H](N(C)C)C3)ccc2S1(=O)=O`, the activity change, negative = inhibition was -94.8% (active).

In the case of `Cc1cc(C)nc(NS(=O)(=O)c2ccc(NC(=O)c3cc(=O)c4ccc(C)c(C)c4o3)cc2)n1`, the activity change, negative = inhibition is -4.22%.

`COc1ccccc1OCC(O)CN1CCOCC1` (stereo not given): the activity change, negative = inhibition was -100% (active).

In the case of `COc1ccc(N2CCN(C(=O)c3c(C)oc4nc(C)nc(N5CCCC5)c34)CC2)cc1`, the activity change, negative = inhibition is 18.7%.

On to `O=C(CN(Cc1ccccc1)C(=O)CCC(=O)Nc1ccccn1)NCCc1ccccc1`, for which the activity change, negative = inhibition is 18.2%.

As for `O=C(CCNC(=O)c1ccc([N+](=O)[O-])cc1)Nc1ccccc1N1CCOCC1`, the activity change, negative = inhibition was -0.0167%.

Regarding `CC(C)Cn1c(N)c(C(=O)COC(=O)CN2C(=O)C3CC=CCC3C2=O)c(=O)n(C)c1=O` (stereo not given), the activity change, negative = inhibition is -31.7%.

Consider `Cc1cccc2c1-c1sc(C(=O)Nc3ccc(F)cc3F)cc1CO2`, for which the activity change, negative = inhibition was -12.8%.

`CCn1cc(C(=O)NCc2ccc(C)cc2)c(=O)c2cc(S(=O)(=O)N3CCc4ccccc4C3)ccc21`: the activity change, negative = inhibition is 7.01%.

In the case of `O=[N+]([O-])c1ccc2nc(-c3ccccn3)[nH]c2c1`, the activity change, negative = inhibition was -79.3% (active).

For `Cc1ccc(S(=O)(=O)Oc2ccc(/C=N/NC(=O)c3c(Cl)cnn3C)cc2)cc1`, the activity change, negative = inhibition was 22%.

In the case of `CN(CC(=O)NCc1cccnc1)S(=O)(=O)c1cc(Cl)ccc1Cl`, the activity change, negative = inhibition is -21.9%.

Regarding `COc1ccc(C(=O)Nc2nc(-c3ccc(S(=O)(=O)N4CCOCC4)cc3)cs2)cc1`, the activity change, negative = inhibition is -98.4% (active).

Turning to `COc1ccccc1N(CC(=O)N1CCCCC1)S(=O)(=O)c1ccccc1`, the activity change, negative = inhibition is -0.178%.

Turning to `COc1cc(NC(=O)CCn2nc(C)cc2C)cc(OC)c1OC`, the activity change, negative = inhibition was 9.6%.

On to `CCn1c2ccccc2c2cc(CN3CCN(Cc4cccc(Cl)c4)CC3)ccc21`, for which the activity change, negative = inhibition was -0.564%.

Take `CCCOc1ccc(N2CC(C(=O)Nc3ccccn3)CC2=O)cc1` (stereo not given): the activity change, negative = inhibition is 6.17%.

For the molecule `Cc1ccccc1CSCCNC(=O)C1CCN(S(=O)(=O)Cc2ccccc2)CC1`, the activity change, negative = inhibition was -4.14%.

Turning to `CC(NCc1nc2ccccc2n1C)C12CC3CC(CC(C3)C1)C2` (stereo not given), the activity change, negative = inhibition is -65.6% (active).

In the case of `Cc1ccc(C)c(NC(=O)CSC2=Nc3ccccc3N=C(c3ccc(F)cc3)C2)c1`, the activity change, negative = inhibition is 22.5%.

Regarding `COCC(C)NS(=O)(=O)c1ccc(N2CCCCS2(=O)=O)cc1` (stereo not given), the activity change, negative = inhibition is -11.3%.

For `CCc1cccc(NC(=O)Cn2nc(CC)n3c(cc4cc(C)ccc43)c2=O)c1`, the activity change, negative = inhibition was 18.4%.

Turning to `CN(C(=O)COc1ncnc2c1cnn2-c1ccccc1)C1CCCCC1`, the activity change, negative = inhibition is -21.9%.

In the case of `CCC(C)(C)NC(=O)CN(Cc1cccs1)C(=O)CNS(=O)(=O)c1ccc(F)cc1`, the activity change, negative = inhibition is -8.36%.

On to `Cc1ccc(S(=O)(=O)N2C[C@H]3n4c(=O)ccc(=O)n4C[C@H](OC(=O)NC4CCCC4)[C@@]3(O)C2)cc1`, for which the activity change, negative = inhibition was -24.9%.

Regarding `Cn1nccc1C(=O)NC1CCCc2c1cnn2-c1ccc(F)cc1F` (stereo not given), the activity change, negative = inhibition was -81.5% (active).

With `O=C(Nc1ccc2nc(SCC(=O)N3CCCc4ccccc43)sc2c1)c1ccc(F)cc1`, the activity change, negative = inhibition was -5.14%.

On to `O=C(Nc1ccc(-c2csc(Nc3cccc(C(F)(F)F)c3)n2)cc1)c1cccc(C(F)(F)F)c1`, for which the activity change, negative = inhibition is -66.8% (active).

`COc1ccc(-c2nn(CC(=O)Nc3ccccc3F)c3c2cnc2ccc(F)cc23)cc1`: the activity change, negative = inhibition was 39.2%.

Take `CCN1CCN(c2ncnc3c2cnn3-c2ccc(C)c(C)c2)CC1`: the activity change, negative = inhibition was -1.25%.

Regarding `Cn1c2ccccc2c2cc(/C=C(\NC(=O)c3ccccc3)C(=O)NCC(=O)O)ccc21`, the activity change, negative = inhibition was -0.653%.

Consider `COc1ccc(Cl)cc1NC(=O)CCC(=O)c1ccc(C)cc1`, for which the activity change, negative = inhibition was -19.2%.

`O=C(Cn1c(=O)n(-c2ccc(F)cc2)c(=O)c2sccc21)Nc1cccc(C(F)(F)F)c1`: the activity change, negative = inhibition was -5.68%.

For the molecule `CCCCN(C)CCCNC(=O)CN1N=C(c2ccc(OC)cc2)CCC1=O`, the activity change, negative = inhibition is -26.4%.

In the case of `CC(=O)N1c2ccccc2CC1C(=O)N1CCN(c2ccc(F)cc2)CC1` (stereo not given), the activity change, negative = inhibition was 16.1%.

As to `N#Cc1cccc(NC(=O)CN2CCCCCC2)c1`, the activity change, negative = inhibition is -11.3%.

Regarding `CCOc1cc(-c2cc(-c3ccc(NC(C)=O)cc3)nc(N)c2C#N)ccc1O`, the activity change, negative = inhibition is -70.4% (active).

Consider `O=C1Nc2cc(C(=O)N3CCC(N4CCCCC4)CC3)ccc2S/C1=C\c1ccccc1`, for which the activity change, negative = inhibition is -88% (active).

Take `Cc1cc(C)c2oc(C(=O)Nc3c(C(=O)Nc4ccccc4)oc4ccccc34)cc(=O)c2c1`: the activity change, negative = inhibition was 8.41%.

Turning to `CCOc1ccc(S(=O)(=O)Nc2ccc3oc4c(c3c2)CC(C)CC4)cc1` (stereo not given), the activity change, negative = inhibition is 33.8%.

With `Cc1cc(C(=O)CCl)c(C)n1CC1COc2ccccc2O1` (stereo not given), the activity change, negative = inhibition was -96.1% (active).

With `O=C(COC(=O)C1(c2ccc(F)cc2)CCCC1)N1CCNC1=O`, the activity change, negative = inhibition is -24.2%.

As for `COc1ccc(S(=O)(=O)NCC(c2ccc(N(C)C)cc2)N2CCc3ccccc32)cc1OC` (stereo not given), the activity change, negative = inhibition is 34.1%.

For `Cc1ccccc1-c1nc2cc(NC(=O)c3cccc(OCCC(C)C)c3)ccc2o1`, the activity change, negative = inhibition is -15.9%.

As to `COc1ccc(OC)c(-n2nnc3c(sc4nc(C)c(Br)c(C)c43)c2=O)c1`, the activity change, negative = inhibition was -8.62%.

Turning to `Cn1c(SCC(=O)N2CCCc3ccccc32)ncc(C(=O)Nc2ccc(F)cc2)c1=O`, the activity change, negative = inhibition was -28.8%.

With `CC1=C(C)CC(C(=O)NNC(=O)c2csc3c2CCC(C(C)(C)C)C3)C(C(=O)O)C1` (stereo not given), the activity change, negative = inhibition was 35%.

For `Cc1ccsc1C(=O)C1CCCN(Cc2ccc(O)cc2)C1` (stereo not given), the activity change, negative = inhibition is 66.6%.

These data come from PubChem BioAssay AID1259415 (National Center for Advancing Translational Sciences (NCATS), 2018).
